The nature of assay [1]: qHTS assay to identify small molecule agonists of the peroxisome proliferator-activated receptor delta (PPARd) signaling pathway - cell viability counter screen (AID 743211). Also: nearly all actives have a fitted effect of over 55% in size. Also: potency is read from the fitted curve at half-maximal effect. Summed up:
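In the same wells used for beta-lactamase reporter measurement, cytotoxicity is scored by CellTiter-Glo. HEK293H PPARd-bla cells receive compound for 17 h at 37C following a 5 h settling period.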
(qHTS replaces the single test concentration by a dilution series.)

The target in assay [2] is Peroxisome proliferator-activated receptor delta (Homo sapiens) (UniProt Q03181). Briefly: qHTS assay to identify small molecule agonists of the peroxisome proliferator-activated receptor delta (PPARd) signaling pathway (AID 743212; calls by dose curve). The method, boiled down:
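HEK293H PPARd-bla cells; 5 h preincubation 37 C/5% CO2; compound (DMSO) 37 C; LiveBLAzer B/G FRET substrate 2 h RT; fluorescence intensity.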

Assay [3] can be described thus: qHTS assay to identify small molecule antagonists of the peroxisome proliferator-activated receptor delta (PPARd) signaling pathway - cell viability counter screen (AID 743213). Also: nearly all actives have a fitted effect of over 50% in size. The method, boiled down:
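PPARd-bla HEK293H cells (3000/well) got compound plus 300 nM L165041 agonist for 17 h at 37 C. Viability in the same wells came from CellTiter-Glo luminescence after 30 min at room temperature.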

The target of assay [4] is Peroxisome proliferator-activated receptor delta (Homo sapiens) (UniProt Q03181). Briefly: qHTS assay to identify small molecule antagonists of the peroxisome proliferator-activated receptor delta (PPARd) signaling pathway (AID 743215; active = well fitted inhibition curve with a large enough effect in the signal ratio in the repeat runs, not every such curve was filed as active; the % refers to the signal ratio;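 also: cells stimulated with agonist L165041 at 300 nM final during compound exposure; series mostly up to about 62 µM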). The method, boiled down: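 Read-out is beta-lactamase FRET fluorescence, measured 2 h after substrate addition at room temperature. Beforehand, UAS-bla HEK293H cells carrying the PPARd reporter were exposed to compounds with L165041 at 300 nM final for 17 h at 37 C.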
Peroxisome proliferator-activated receptor delta (Homo sapiens), sequence (Q03181 whole entry, looked up): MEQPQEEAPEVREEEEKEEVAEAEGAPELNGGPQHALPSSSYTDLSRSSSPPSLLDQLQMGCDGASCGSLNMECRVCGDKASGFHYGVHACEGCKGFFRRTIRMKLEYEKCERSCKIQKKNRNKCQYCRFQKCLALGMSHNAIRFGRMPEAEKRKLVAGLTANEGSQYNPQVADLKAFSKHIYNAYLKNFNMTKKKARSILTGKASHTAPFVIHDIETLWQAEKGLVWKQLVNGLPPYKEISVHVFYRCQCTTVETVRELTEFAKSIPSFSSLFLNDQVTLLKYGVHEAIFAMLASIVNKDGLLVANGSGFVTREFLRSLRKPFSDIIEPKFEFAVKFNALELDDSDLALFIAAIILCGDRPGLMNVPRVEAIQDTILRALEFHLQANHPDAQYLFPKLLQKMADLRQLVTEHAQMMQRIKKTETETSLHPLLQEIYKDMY

Assay [5] deals with Bile acid receptor (Homo sapiens) (UniProt Q96RI1). Briefly: qHTS assay to identify small molecule antagonists of the farnesoid-X-receptor (FXR) signaling pathway (AID 743217; active = well fitted inhibition curve with a large enough effect in the signal ratio in the repeat runs, not every such curve was filed as active; the % refers to the signal ratio). The method, boiled down: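 HEK 293T FXR-UAS-bla, 5000 cells/well; compound + CDCA 50 uM final; 16 h, 37 °C; B/G FRET substrate 2 h RT; fluorescence.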
Bile acid receptor (Homo sapiens), sequence (Q96RI1 whole entry, looked up): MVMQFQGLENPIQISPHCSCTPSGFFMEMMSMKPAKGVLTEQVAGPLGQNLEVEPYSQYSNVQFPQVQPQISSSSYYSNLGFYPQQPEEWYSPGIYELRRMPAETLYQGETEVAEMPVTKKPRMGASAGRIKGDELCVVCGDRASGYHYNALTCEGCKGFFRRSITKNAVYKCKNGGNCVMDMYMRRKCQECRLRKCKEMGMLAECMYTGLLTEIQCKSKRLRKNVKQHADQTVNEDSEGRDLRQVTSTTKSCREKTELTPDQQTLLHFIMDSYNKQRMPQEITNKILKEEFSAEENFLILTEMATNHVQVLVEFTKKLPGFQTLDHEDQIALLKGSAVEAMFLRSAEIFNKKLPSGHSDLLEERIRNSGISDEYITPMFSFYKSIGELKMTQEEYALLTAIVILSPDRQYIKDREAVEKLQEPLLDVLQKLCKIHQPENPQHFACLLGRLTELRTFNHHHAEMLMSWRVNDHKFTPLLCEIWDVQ
The nature of assay [6]: qHTS assay to identify small molecule agonists of the farnesoid-X-receptor (FXR) signaling pathway - cell viability counter screen (AID 743218). Also: nearly all actives have a fitted effect of over 45% in size. The method, boiled down:
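HEK 293T FXR-bla cells; 5 h pre-incubation, 16 h compound exposure at 37 C; LiveBLAzer substrate 2 h RT, then CellTiter-Glo 30 min RT, luminescence.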

In assay [7] the target is Bile acid receptor (Homo sapiens) (UniProt Q96RI1). Briefly: qHTS assay to identify small molecule agonists of the farnesoid-X-receptor (FXR) signaling pathway (AID 743220; active = well fitted activation curve with a large enough effect in the signal ratio in the repeat runs, not every such curve was filed as active; the % refers to the signal ratio). The method, boiled down: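 Beta-lactamase reporter under UAS control in GeneBLAzer FXR HEK 293T cells (5000/well) measured with LiveBLAzer FRET substrate after 2 h at room temperature. Compound exposure lasted 16 h at 37C.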

Assay [8] can be described thus: qHTS assay to identify small molecule antagonists of the farnesoid-X-receptor (FXR) signaling pathway - cell viability counter screen (AID 743221; active = well fitted cell-killing curve with a large enough effect in the repeat runs, not every such curve was filed as active; also: nearly all actives have a fitted effect of over 50% in size). The method, boiled down:
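Here viability was scored by luminescence after CellTiter-Glo addition to wells already read for beta-lactamase. Prior treatment: compound plus CDCA (50 uM final), 16 h, 37 C, HEK 293T FXR-bla cells.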

Assay [9] has as its target Vitamin D3 receptor (Homo sapiens) (UniProt P11473). Briefly: qHTS assay to identify small molecule agonists of the vitamin D receptor (VDR) signaling pathway (AID 743222; calls by dose curve). Summed up:
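VDR-bla cells, 2,000/well; 4 h preincubation 37C; cpd (DMSO) 16 h; LiveBLAzer B/G substrate 2 h RT; fluorescence intensity read.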

Assay [10] shares this target. Briefly: qHTS assay to identify small molecule antagonists of the vitamin D receptor (VDR) signaling pathway (AID 743223; active = well fitted inhibition curve with a large enough effect in the signal ratio in the repeat runs, not every such curve was filed as active; the % refers to the signal ratio). The method, boiled down: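 Inhibition of agonist-driven VDR signalling is scored in VDR-bla cells: 3 nM final 1alpha,25-dihydroxyvitamin D3 plus compound, 16 h at 37C, then beta-lactamase detection by FRET substrate fluorescence after 2 h.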

Here are results for 29 compounds from PubChem BioAssay (Tox21).

Structures are written as SMILES. Records with an inconclusive call do not appear. Activity calls are given as the source filed them. Unless noted, calls follow the shape of the dose curve; as a rule, active = well fitted curve in the direction sought with a large enough effect in the repeat runs; inconclusive = weak or mixed curves; inactive = no such curve, though single readings can be large; an effect the other way counts as inactive or inconclusive.

Vitamin D3 receptor (Homo sapiens), sequence (P11473 whole entry, looked up): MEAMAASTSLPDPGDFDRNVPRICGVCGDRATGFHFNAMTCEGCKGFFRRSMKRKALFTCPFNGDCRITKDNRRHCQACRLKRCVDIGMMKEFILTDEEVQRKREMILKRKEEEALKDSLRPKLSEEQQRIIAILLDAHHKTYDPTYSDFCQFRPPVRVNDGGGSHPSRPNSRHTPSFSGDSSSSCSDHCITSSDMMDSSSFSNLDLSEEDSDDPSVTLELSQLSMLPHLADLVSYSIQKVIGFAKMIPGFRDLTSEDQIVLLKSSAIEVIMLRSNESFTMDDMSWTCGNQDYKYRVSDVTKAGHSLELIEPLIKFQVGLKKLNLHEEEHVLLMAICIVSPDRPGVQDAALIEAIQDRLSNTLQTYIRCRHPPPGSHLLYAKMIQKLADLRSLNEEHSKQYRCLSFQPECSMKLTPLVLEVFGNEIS

In the case of `CC1(C)O[C@@H]2C[C@H]3[C@@H]4C[C@H](F)C5=CC(=O)C=C[C@]5(C)[C@H]4[C@@H](O)C[C@]3(C)[C@]2(C(=O)CO)O1`, the Potency entry in assay [1], in [2], in assay [3], in [4], in [5] and in assay [6] was “inactive” throughout. Besides, the Potency entry in assay [7] and in assay [8] was “inactive” throughout.

For the compound `C=C1c2cccc(O)c2C(O)=C2C(=O)[C@]3(O)C(O)=C(C(N)=O)C(=O)[C@@H](N(C)C)[C@@H]3[C@@H](O)[C@H]12`, the Potency result in [1], in assay [2], in [3], in assay [4], in assay [5] and in assay [7] was “inactive” each time.

For the compound `CCOC(=O)c1ccc(I)cc1`, the Potency entry in assay [1], in [2], in assay [3], in assay [4], in [5] and in [6] was “inactive” each time. For the same compound, the Potency result in assay [7], in assay [8], in [9] and in assay [10] was “inactive” in each case.

On to `O[C@@H]1CO[C@H]2[C@@H]1OC[C@@H]2O`, for which the Potency entry in [1], in [2], in assay [3], in assay [4], in [5] and in [6] was “inactive” throughout. In addition, the Potency entry in assay [7], in assay [8], in [9] and in [10] was “inactive” throughout.

For the compound `CC(C)=CCC/C(C)=C/CC/C(C)=C/C(=O)OCC(=O)[C@@]1(O)CC[C@H]2[C@@H]3CCC4=CC(=O)C=C[C@]4(C)[C@H]3[C@@H](O)C[C@@]21C`, the Potency in assay [1] was 23.7 µM (active).

As for `Cc1cccc(N(C)C(=S)Oc2ccc3c(c2)CCC3)c1`, the Potency result in [1], in assay [2], in assay [3], in assay [4], in assay [5] and in [6] was “inactive” in each case. The Potency result in assay [7], in assay [8], in assay [9] and in assay [10] was “inactive” each time.

As for `CCCCCCCC/C=C\CCCCCCCCCCCC(=O)O`, the Potency entry in [1], in [2], in [3], in [4], in assay [5] and in [6] was “inactive” in each case. Besides, the Potency result in assay [7] and in [8] was “inactive” throughout.

Regarding `CCC1CO1` (centres undefined), the Potency result in [1], in assay [2], in assay [3], in [4], in assay [5] and in assay [6] was “inactive” in each case. Moreover, the Potency entry in assay [7] and in assay [10] was “inactive” each time.

`CCCCCCC(C)(C)C(=O)O`: the Potency entry in assay [1], in assay [2], in [3], in assay [4], in assay [5] and in assay [6] was “inactive” each time. The Potency result in [7] and in assay [8] was “inactive” in each case.

As for `COc1ccccc1N1CCN(CCCCNC(=O)c2ccc(-c3ccc(C(C)=O)cc3)cc2)CC1`, the Potency entry in assay [1], in assay [2], in [3], in assay [4], in [5] and in assay [6] was “inactive” each time. Besides, the Potency entry in assay [7], in [8], in assay [9] and in [10] was “inactive” each time.

`CC(=O)OCC[N+](C)(C)C`: the Potency result in assay [1], in [2], in [3], in assay [4], in [5] and in assay [6] was “inactive” each time. The Potency result in assay [7], in assay [8], in assay [9] and in [10] was “inactive” in each case.

For `O=C(CCc1ccc(O)cc1)c1c(O)cc(O)cc1O`, the Potency entry in assay [1], in assay [2], in assay [3], in assay [4], in assay [5] and in [6] was “inactive” each time. The Potency entry in assay [7] and in assay [10] was “inactive” in each case.

Turning to `CCC(C)COC(C)=O` (centres undefined), the Potency entry in [1], in [2], in assay [3], in assay [4], in assay [5] and in [6] was “inactive” throughout. Further, the Potency result in [7] and in assay [8] was “inactive” throughout.

With `CN1C(=O)OC(C)(C)C1=O`, the Potency result in [1], in [2], in assay [3], in assay [4] and in [6] was “inactive” throughout.

Turning to `CC=C(Cl)Cl`, the Potency entry in [1], in assay [2], in assay [3], in [4], in assay [6] and in assay [8] was “inactive” in each case. For the same compound, the Potency result in assay [9] and in assay [10] was “inactive” in each case.

Take `CC1CC(C)C(=O)C1=O` (centres undefined): the Potency entry in assay [1], in [2], in assay [3], in [4], in assay [6] and in assay [8] was “inactive” each time.

Turning to `C(=C\c1ccccc1)/c1ccccc1`, the Potency result in assay [1], in [2], in [3], in [4], in [5] and in assay [7] was “inactive” in each case. Moreover, the Potency entry in assay [9] and in assay [10] was “inactive” in each case.

As for `COc1ncnc(NS(=O)(=O)c2ccc(N)cc2)c1OC`, the Potency entry in [1], in [2], in assay [3], in assay [4], in assay [6] and in assay [8] was “inactive” throughout. Moreover, in assay [9], the Potency result is “inactive”.

As for `CC(C)=CCC/C(C)=C/CC/C(C)=C/CCC(=O)OC/C=C(\C)CCC=C(C)C`, the Potency result in assay [1], in assay [2], in assay [3], in assay [4] and in [6] was “inactive” each time.

As to `O=C(O)C[C@H](NC(=O)OCc1ccccc1)C(=O)O`, the Potency result in [1], in [2], in [3], in assay [4], in [6] and in [8] was “inactive” throughout. Further, the Potency result in assay [9] and in assay [10] was “inactive” throughout.

On to `C=CC(=O)[O-].C=CC(=O)[O-].[Zn+2]`, for which the Potency result in assay [1], in [2], in assay [3], in assay [4], in [6] and in assay [8] was “inactive” in each case. In addition, the Potency entry in assay [9] and in assay [10] was “inactive” throughout.

Regarding `CCOC(=O)c1ccc(OCCN2C[C@H](O)[C@@H](O)[C@H](O)[C@H]2CO)cc1`, the Potency entry in assay [1], in [2], in assay [3], in assay [4], in assay [6] and in [8] was “inactive” each time. Also, the Potency result in assay [10] was “inactive”.

Consider `COC(=O)CS`, for which the Potency entry in [1], in assay [2], in [3], in assay [4], in assay [6] and in [8] was “inactive” in each case. The Potency result in assay [9] is “inactive”.

As for `C=C(C)C(=O)OCCOCCOC(=O)C(=C)C`, the Potency entry in [1], in assay [2], in assay [3], in [4], in [5] and in assay [7] was “inactive” in each case. Further, the Potency entry in assay [10] is “inactive”.

Consider `O=C(O)CCCCCCCCCCCBr`, for which the Potency entry in [1], in assay [2], in assay [3], in assay [4], in [6] and in assay [8] was “inactive” in each case.

As to `CN1C(C(=O)Nc2ccccn2)=C(O)c2sccc2S1(=O)=O`, the Potency entry in assay [1], in assay [2], in assay [3], in assay [4], in assay [6] and in [8] was “inactive” each time.

In the case of `O=C1NC(=O)c2cc([N+](=O)[O-])ccc21`, the Potency entry in assay [1], in [2], in assay [3], in [4] and in [6] was “inactive” in each case.

As to `O=C1Cc2cc(Cl)ccc2N1`, the Potency result in assay [1], in assay [2], in assay [3], in assay [4], in assay [6] and in assay [8] was “inactive” throughout. Also, the Potency entry in assay [9] and in assay [10] was “inactive” in each case.

As for `COC(=O)CCS`, the Potency result in assay [1], in assay [2], in assay [3], in [4], in [6] and in assay [8] was “inactive” in each case. For the same compound, the Potency entry in [9] and in [10] was “inactive” each time.
